Test results taken from PubChem BioAssay AID686978 (National Center for Advancing Translational Sciences (NCATS), 2013).
Values joined by “and” are separate entries in the source; they are usually repeats but may differ in a detail not shown here. Equal entries are not always repeated. Screen size: about 420,000 compounds; about 64,000 (15%) were called active. About 27% were inconclusive and are not listed. The call rests on the fitted dose curve; in most records, active means well fitted inhibition curve with a large enough effect; inconclusive means small, poorly fitted or top-dose-only effect; inactive means flat fitted curve, though single readings scatter. A selection follows. Entries that show only a call come without a potency.

Experiment: qHTS for Inhibitors of human tyrosyl-DNA phosphodiesterase 1 (TDP1): qHTS in cells in absence of CPT; further: nearly all actives have a fitted effect of over 55% in size
Conditions: DT40 Tdp1-/- hTDP1 cells, no CPT, ATP luminescence, 48 h; activity change, negative = growth inhibition: at 46.2 µM (top of the series)
Procedure, shortened: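 Growth of hTDP1-complemented DT40 Tdp1-knockout cells is measured by ATP luminescence after at least 48 hr compound exposure at 37 °C, with DMSO substituting for the 20 nM CPT used in the parallel screen.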
Potency means the concentration at half of the fitted maximal effect.

Row | Compound | Potency
1 | N#Cc1ccc(-c2ccc(F)cc2)nc1Sc1ccccc1 | inactive
2 | Cc1cc(OC(C)C(=O)Nc2ccc(S(=O)(=O)Nc3onc(C)c3C)cc2)cc(C)c1Cl (configuration not stated) | inactive
3 | COC(=O)c1ccc(C(=O)NC2CC(C)(C)Cc3c2cnn3-c2ccc(F)cc2)nc1 (configuration not stated) | 3.66 µM (active)
4 | Cc1ccc(S(=O)(=O)NC(=O)Nc2nc(-c3ccc(F)c(F)c3)cs2)cc1 | inactive
5 | CCN(CC)c1ccc(C(=O)c2cnc(/N=C/N(C)C)s2)cc1 | inactive
6 | Cc1ccc2nc(COc3cccc(NC(=O)Nc4ccc(C)c(Cl)c4)c3)cc(=O)n2c1 | inactive
7 | O=C(Oc1ccccc1Cl)c1ccc(N2CCOCC2)c([N+](=O)[O-])c1 | inactive
8 | O=C(O)CCCCc1nc2ccccc2s1 | inactive
9 | Cc1ccc(S(=O)(=O)NNC(=S)NC(C)(C)C)cc1 | inactive
10 | COCCCNC(=O)c1ccc(CNS(=O)(=O)c2ccc(NC(C)=O)cc2)cc1 | inactive
11 | Cc1ccc(NC(=O)C(C)OC(=O)C2CC3CCCC(C2)C3=O)cc1S(=O)(=O)N1CCOCC1 (configuration not stated) | inactive
12 | Cc1c(NC(=O)COC(=O)/C=C/c2cccc(F)c2)c(=O)n(-c2ccccc2)n1C | inactive
13 | CCOC(=O)c1ccc(-n2c(CCC(=O)O)ccc2-c2ccccc2)cc1 | inactive
14 | Cc1cccc(C(=O)Nc2ccccc2C(=O)NCc2cccnc2)c1 | inactive
15 | Cc1c(Cl)cccc1NC(=S)NCC(O)c1ccccc1 (configuration not stated) | inactive
16 | CCOC(=O)CNc1nc(Cl)nc(Nc2ccccc2)n1 | inactive
17 | CCc1ccccc1NC(=O)CN(C)C(=O)c1cc(C2CC2)nn1-c1ccccc1 | inactive
18 | COC(=O)[C@@]1(Cc2ccc(OC)cc2)[C@H]2c3cc(C(=O)N4CCCC4)n(Cc4ccc(OC(F)(F)F)cc4)c3C[C@H]2CN1C(=O)c1ccccc1 | 18.4 µM (active)
19 | Cc1c(CCC(=O)O)c(=O)oc2cc(OCc3ccc(Br)cc3)ccc12 | inactive
20 | Nc1nc(SCC(=O)Nc2cc(C(F)(F)F)ccc2Cl)[nH]c(=O)c1NC(=O)c1ccco1 | inactive
21 | Cc1ccc(NC(=O)CN(C)C(=O)c2ccc(Br)o2)cc1 | inactive
22 | NNC(=O)COc1ccc(C2SCCS2)cc1 | inactive
23 | COc1ccc(C2(CNC(=O)Cc3ccc(OC)c(OC)c3)CCCC2)cc1 | 20.6 µM (active)
24 | O=C(NCc1cccnc1)Nc1ccccc1F | inactive

Row | Compound | Potency
25 | CCC1CCCCN1C(=O)CSc1nc2c(c(=O)n(C)c(=O)n2C)n1C (configuration not stated) | inactive
26 | CCOC(=O)N1CCN(C(=O)c2n[nH]c(=O)c3ccccc23)CC1 | inactive
27 | Cc1ccc(SCc2c(C(=O)N/N=C/C3CC=CCC3)nnn2-c2nonc2N)cc1 (configuration not stated) | inactive
28 | COc1ccccc1N1CCN(CCCNC(=O)c2cnn(-c3ccccc3Cl)c2C2CCN(C(=O)OC(C)(C)C)CC2)CC1 | 5.8 µM (active)
29 | N#Cc1cccc(CSc2nnc(CCCO)n2-c2ccccc2)c1 | inactive
30 | C=CCOCCN(C)C1=NS(=O)(=O)c2ccccc21 | inactive
31 | Cc1c(-c2ccccc2)cn2c1-c1ccc(C)n1CC2 | 16.4 µM (active)
32 | COc1cc(C2CC(=O)Oc3cc(OC)c(OC)c(OC)c32)cc(OC)c1OC (configuration not stated) | inactive
33 | Cc1ccc(-n2c(CNc3ccc(F)cc3)nnc2SCC(=O)N2CCOCC2)cc1 | inactive
34 | Cc1ccc(/C=N/NC(=O)Cn2nc(C)c(Br)c2C)o1 | inactive
35 | O=C(NCc1ccc(F)cc1F)[C@@H]1CCCN1C(=O)[C@@H]1CCCN1C(=O)c1cccc(Cl)c1 | inactive
36 | O=C(CCN1C(=O)[C@H]2CC=CC[C@H]2C1=O)NCc1nc(-c2ccccc2)no1 | inactive
37 | CC(OC(=O)CN1C(=O)C2CCCCC2C1=O)C(=O)Nc1ncc(Cl)cc1Cl (configuration not stated) | inactive
38 | CSc1nc(-c2ccco2)nn1C(=O)c1ccccc1Cl | inactive
39 | CCOc1ccc2[nH]c(C(=O)N/N=C/c3cccc(OC)c3OC)cc2c1 | 16.4 µM (active)
40 | Cc1ccc(C(=O)O)cc1NC(=O)c1ccc(Cn2nc(C)c(Cl)c2C)o1 | inactive
41 | NC(=O)c1ccsc1NC(=O)COC(=O)Cc1n[nH]c(=O)c2ccccc12 | inactive
42 | Cc1cc(C)cc(OCc2nnc(SCC(=O)OC3CCCCC3)o2)c1 | inactive
43 | COc1ccc(CCNS(=O)(=O)c2ccc(Cl)s2)cc1OC | inactive
44 | CCOc1ccc(C(=O)NCCCN2CCCC2=O)cc1 | inactive
45 | CCCNC(=O)C1(C)CCCN(Cc2c(C)nn(-c3ccccc3)c2C)C1 (configuration not stated) | inactive
46 | CCN(CC)c1ccc(NC(=O)C2CCC(CNc3c(N4CCCC4)c(=O)c3=O)CC2)c(C)c1 (configuration not stated) | 14.6 µM (active)
47 | CCC1([N+](=O)[O-])COC(c2ccc(C)cc2)OC1 (configuration not stated) | inactive
48 | CC1CCCCC12NC(=O)N(CC(=O)N1CCN(c3ccccc3)CC1)C2=O (configuration not stated) | inactive

Row | Compound | Potency
49 | O=C(CN1C(=O)NC2(CCCCCC2)C1=O)NC1CC1 | inactive
50 | COc1ccccc1C(=O)Nc1cccc(C(=O)N2CCOCC2)c1 | inactive
51 | COC(=O)c1ccc(NC(=S)NN2CCOCC2)cc1 | inactive
52 | CCOC(=O)c1cc2c(=O)n3ccccc3nc2n(CC2CCCO2)c1=NC(=O)c1ccc(C(C)(C)C)cc1 (configuration not stated) | inactive
53 | CN(C(=O)COC(=O)c1ccc(Br)o1)c1c(N)n(Cc2ccccc2)c(=O)[nH]c1=O | inactive
54 | CC(C)C[C@@H](CO)N1CCN(Cc2ccc(O)cc2)CCC1=O | inactive
55 | O=C(Cc1ccc(NC(=O)C2CCCN(C(=O)CCc3ccccc3)C2)cc1)Nc1ccc(C(=O)N2CCOCC2)cc1 (configuration not stated) | 18.4 µM (active)
56 | CCOC(=O)c1cccc(NS(=O)(=O)c2cn(C)c(C)n2)c1 | inactive
57 | Cc1ccc(C)c(NC(=O)C2Cc3ccccc3CN2C(=O)OCc2ccccc2)c1 (configuration not stated) | 20.6 µM (active)
58 | COCCCNC(=S)N(Cc1ccccc1)Cc1ccc(F)cc1 | inactive
59 | COc1cccc(C(=O)NCCS(=O)(=O)NCC2CCCO2)c1 (configuration not stated) | inactive
60 | CCN(CC)Cc1csc2ccc(Br)cc12 | inactive
61 | COc1ccccc1-n1c(SCC(=O)Nc2cccc(C(=O)O)c2)nnc1-c1ccccc1O | inactive
62 | c1ccc(C[C@H]2CNCCN2CCC23CC4CC(CC(C4)C2)C3)cc1 | 10.3 µM (active)
63 | COc1cccc(CNS(=O)(=O)c2ccc3c(c2)CC(C)N3C(=O)C2CCC2)c1 (configuration not stated) | 16.4 µM (active) and 7.31 µM (active)
64 | COc1ccc(OCCCn2c(C)nc3cc(C)c(C)cc32)cc1 | 10.3 µM (active)
65 | CCOc1ccc(N2C(=O)CN(c3cccc4ccccc34)C2=S)cc1 | inactive
66 | Cn1c(CC(=O)Nc2ccccc2)nnc1SCC(=O)c1ccccc1 | inactive
67 | COC(=O)CSc1ncnc2c1cnn2-c1ccc(C)cc1C | inactive
68 | O=C(O)c1ccc(N=NN2CCOCC2)cc1 | inactive
69 | CCOC(=O)Nc1ccccc1N1C(=O)c2ccccc2C1=O | inactive
70 | Cc1nc2cc(NCc3cccs3)ccc2n1C | inactive
71 | CC12C(=O)N(c3ccccc3)C(=O)C1C(c1ccccc1)N1CCCN12 (configuration not stated) | inactive
72 | CCC(=O)Nc1ccccc1N1CCN(S(C)(=O)=O)CC1 | inactive
